Drawing on PubChem BioAssay (Tox21), this text covers Potency and activation for 26 compounds.

Inconclusive results are not listed. Entries that show only a call come without a potency. Values without a mark were called inactive. The source made the active and inactive calls. Calls follow the shape of the full dose curve.

This experiment can be described thus: cAMP Responsive Elements (CRE) small molecule agonists, cell-based qHTS assay (AID 1963590). Conditions: CRE-bla HEK293T, beta-lactamase FRET ratio, 3 h; series mostly up to 92.4 µM. An outline of the steps: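 CRE-bla HEK 293T cells in DMEM with 10% dialyzed FBS, NEAA, pyruvate and 25 mM HEPES were plated 18 h at 37 C/5% CO2, then exposed to compounds in DMSO for 3 h before LiveBLAzer B/G FRET substrate addition.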
Background: Quantitative high-throughput screening tests each substance at several concentrations.
For the compound `COC(=O)c1c(Cl)c(Cl)c(C(=O)OC)c(Cl)c1Cl`, the Potency entry is “inactive”. Regarding `c1ccc2cc3c4ccccc4c4ccccc4c3cc2c1`, the Potency result is “inactive”. Consider `Cn1cc(S(C)=O)c(=O)c2ccc(F)cc21` (stereo unspecified), for which the Potency result was “inactive”. With `O=Cc1ccc(C(=O)O)cc1`, the Potency entry was “inactive”.

Take `CC(C)=CCC[C@H](C)CC=O`: the Potency result was “inactive”.

`CCC(=O)OCc1ccccc1`: the Potency entry was “inactive”. Same read-out and setting: then `O=[N+]([O-])c1ccc2c(c1)Cc1ccccc1-2`, with “inactive”; and `CCC1COC(=O)O1` (stereo unspecified), with “inactive”; and `O=[N+]([O-])c1ccccc1Nc1ccccc1`, with “inactive”.

As to `CCN1CCCC(OC(=O)C(c2ccccc2)c2ccccc2)C1` (stereo unspecified), the Potency entry is “inactive”.

Consider `O=C1CCCCCCCCCCCCCCCO1`, for which the Potency entry was “inactive”. With `O=C(O[C@@H](C(=O)O)[C@@H](OC(=O)c1ccccc1)C(=O)O)c1ccccc1`, the Potency entry was “inactive”.

As to `CN(C)CCCNCCCN(C)C`, the Potency result is “inactive”.

Regarding `CCC(=O)OC(C)c1ccccc1` (stereo unspecified), the Potency entry is “inactive”. For `CC(C)CC(C)(N)C#N` (stereo unspecified), the Potency entry is “inactive”. Take `Cc1cc(C)cc(O)c1`: the Potency entry is “inactive”. For `C=C(C)[C@@H]1CCC2=CC(=O)C[C@@H](C)[C@]2(C)C1`, the Potency result was “inactive”. As for `O=c1[nH]c(=O)c2ccccc2o1`, the Potency entry was “inactive”. The same measure, in the same setting: then `COCCOCCOCCOCCO`, with “inactive”; and `CCCCCCCCCCCCCCC(=O)NC(CO)CCCCCCCCCCCCCC` (stereo unspecified), with “inactive”. With `C[C@@H]1CCC[C@H](C)N1CCCC(O)(c1ccccc1)c1ccccn1` (stereo partly specified), the Potency result is “inactive”. For `CCCCCCCCCC(C)=O`, the Potency result is “inactive”. With `CNC(=O)Nc1ccc(Cl)c(Cl)c1`, the Potency result is “inactive”. Regarding `[Cl][Eu]([Cl])[Cl]`, the Potency entry is “inactive”.

Consider `c1cnc2cc3c(cc2n1)C1CNCC3C1`, for which the Potency result was “inactive”. For `Nc1c(NC/C=C\COc2cc(CN3CCCCC3)ccn2)c(=O)c1=O`, the activation is 0.666% [at 19 µM].
